According to PubChem BioAssay (NCATS):
Records with an inconclusive call do not appear. Calls of active or inactive are those of the source. Unless noted, the call rests on the fitted dose curve; in most records, active means well fitted curve in the direction sought with a large enough effect; inconclusive means small, poorly fitted or top-dose-only effect, or another doubt; inactive means no such curve, though single readings can be large; an effect the other way counts as inactive or inconclusive.

Experiments:
[1] = target: Glucocorticoid receptor (Homo sapiens) (UniProt P04150); test: GR-GFP Redistribution (AID 450;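 active means compounds whose dose series gives a full or clear partial fitted curve of increased nuclear translocation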; further: potency means the concentration at half of the fitted maximal effect); conditions: U2OS GR-GFP nuclear translocation, laser cytometry, 2 h
Chain of Glucocorticoid receptor (Homo sapiens) (P04150 whole entry, looked up, the tested form may be a part): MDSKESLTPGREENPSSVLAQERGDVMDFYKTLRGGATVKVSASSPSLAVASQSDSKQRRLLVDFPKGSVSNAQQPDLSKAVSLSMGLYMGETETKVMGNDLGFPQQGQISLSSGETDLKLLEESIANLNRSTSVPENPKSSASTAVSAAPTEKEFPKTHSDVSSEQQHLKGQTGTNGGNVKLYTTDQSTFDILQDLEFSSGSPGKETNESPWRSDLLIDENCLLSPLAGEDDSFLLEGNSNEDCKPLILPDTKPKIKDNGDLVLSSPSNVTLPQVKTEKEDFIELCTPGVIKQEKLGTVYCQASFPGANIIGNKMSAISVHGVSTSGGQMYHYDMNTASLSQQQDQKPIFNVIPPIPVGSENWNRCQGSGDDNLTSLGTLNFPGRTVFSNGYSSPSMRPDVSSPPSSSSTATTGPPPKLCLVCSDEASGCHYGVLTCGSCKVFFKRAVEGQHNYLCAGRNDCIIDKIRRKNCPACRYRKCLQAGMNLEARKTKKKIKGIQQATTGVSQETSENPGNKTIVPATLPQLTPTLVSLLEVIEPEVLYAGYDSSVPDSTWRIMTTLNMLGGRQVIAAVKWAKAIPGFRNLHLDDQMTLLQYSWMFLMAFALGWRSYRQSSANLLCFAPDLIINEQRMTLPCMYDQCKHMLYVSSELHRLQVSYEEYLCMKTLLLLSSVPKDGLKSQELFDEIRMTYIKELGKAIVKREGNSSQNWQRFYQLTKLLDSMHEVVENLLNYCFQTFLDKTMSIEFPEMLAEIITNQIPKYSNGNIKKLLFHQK

[2] = target: Glucocorticoid receptor (Homo sapiens) (UniProt P04150); test: GR-EFC Redistribution (AID 451; calls by dose curve; further: potency means the concentration at half of the fitted maximal effect); conditions: CHO-K1 GR-EFC translocation, beta-gal luminescence, 2 h
Procedure, shortened: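 Translocation of GR-ED fusion to nuclear EA restores b-gal, read by luminescence after 1 h room-temperature detection. Engineered CHO-K1 biosensor cells, 1,000/well, exposed 2 h at 37 C to titrations up to 46 uM final.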

[3] = target: 3',5'-cyclic-AMP phosphodiesterase 4B (Homo sapiens) (UniProt Q07343); test: qHTS Assay for Inhibitors of PDE-IV (AID 607; active means well fitted activation curve with a large enough effect in the main read-out, with a control signal flat, not every such curve was filed as active; further: % of control where 0% means no effect)
Chain of 3',5'-cyclic-AMP phosphodiesterase 4B (Homo sapiens) (Q07343 whole entry, looked up): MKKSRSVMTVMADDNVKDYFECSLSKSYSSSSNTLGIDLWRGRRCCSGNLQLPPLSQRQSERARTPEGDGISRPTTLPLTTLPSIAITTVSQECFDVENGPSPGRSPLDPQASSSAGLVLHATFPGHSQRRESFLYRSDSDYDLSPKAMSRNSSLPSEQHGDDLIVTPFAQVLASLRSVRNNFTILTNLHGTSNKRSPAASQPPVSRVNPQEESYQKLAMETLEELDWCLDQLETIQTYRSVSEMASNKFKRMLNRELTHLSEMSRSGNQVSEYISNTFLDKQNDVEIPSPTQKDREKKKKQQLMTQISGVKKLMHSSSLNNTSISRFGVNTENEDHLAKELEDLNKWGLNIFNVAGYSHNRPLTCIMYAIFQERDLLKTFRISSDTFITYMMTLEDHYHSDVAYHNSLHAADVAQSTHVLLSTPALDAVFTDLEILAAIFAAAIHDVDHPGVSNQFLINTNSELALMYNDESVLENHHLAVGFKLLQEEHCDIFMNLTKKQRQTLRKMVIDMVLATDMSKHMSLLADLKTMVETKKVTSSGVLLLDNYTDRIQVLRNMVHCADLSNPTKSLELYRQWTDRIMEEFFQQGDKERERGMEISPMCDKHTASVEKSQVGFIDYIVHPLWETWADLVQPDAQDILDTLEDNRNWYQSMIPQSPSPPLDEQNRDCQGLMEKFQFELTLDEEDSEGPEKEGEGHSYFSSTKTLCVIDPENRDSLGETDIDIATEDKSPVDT
Procedure, shortened: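 Live HEK293 cells with a modified cyclic nucleotide-gated (CNG) channel report intracellular cAMP via membrane-potential dye fluorescence (ex 535/em 590 nm). Endogenous PDE-IV was targeted. Compounds were tested at up to 22.9 uM final; RO 20-1724 100 uM served as control.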

[4] = qHTS Assay for Lipid Storage Modulators (AID 1519; calls by dose curve; on activity change, negative = inhibition: on the % scale 0 is the no-effect control and ±100 the full control effect); conditions: Drosophila S3 cells, BODIPY lipid droplet/cell ratio, laser cytometry, cells loaded with oleic acid
Procedure, shortened: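 Cells seeded at 5,000 per well were treated with compounds over a concentration series and loaded with oleic acid (400 uM, as added). Lipid droplet fluorescence (488 nm excitation, 500-530 nm channel) was read by laser-scanning cytometry and normalized to 20 uM Triacsin C.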

[5] = target: ATP-dependent 6-phosphofructokinase (Trypanosoma brucei brucei) (UniProt O15648); test: qHTS Assay to Find Inhibitors of T. brucei phosphofructokinase: hit validation (AID 492961);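 further: luminescence reports ADP formed as PFK phosphorylates fructose-6-phosphate with ATP; on the % scale 0 is the no-effect control and ±100 the full control effect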
Chain of ATP-dependent 6-phosphofructokinase (Trypanosoma brucei brucei) (O15648 whole entry, looked up): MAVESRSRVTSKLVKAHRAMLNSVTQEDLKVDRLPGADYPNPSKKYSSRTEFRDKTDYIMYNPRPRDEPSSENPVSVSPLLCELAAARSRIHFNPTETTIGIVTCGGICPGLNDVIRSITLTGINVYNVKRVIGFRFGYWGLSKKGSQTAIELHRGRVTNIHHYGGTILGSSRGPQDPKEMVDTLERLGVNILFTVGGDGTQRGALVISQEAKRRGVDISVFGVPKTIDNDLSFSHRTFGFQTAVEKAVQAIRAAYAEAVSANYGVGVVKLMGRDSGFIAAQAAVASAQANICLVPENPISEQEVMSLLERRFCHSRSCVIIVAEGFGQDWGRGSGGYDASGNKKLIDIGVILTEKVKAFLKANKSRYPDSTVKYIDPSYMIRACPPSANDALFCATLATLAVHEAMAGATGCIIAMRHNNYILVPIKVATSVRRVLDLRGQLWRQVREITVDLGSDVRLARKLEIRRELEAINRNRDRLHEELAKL
Procedure, shortened: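 ADP-Glo luminescence read-out of ADP formed by 1.25 nM PFK from 0.1 mM ATP and 0.5 mM F6P (TEA pH 8.0, 45 min, RT). Compounds titrated; activity normalized to no-enzyme and full-enzyme controls.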

[6] = target: Ubiquitin carboxyl-terminal hydrolase 1 (Homo sapiens) (UniProt O94782); test: Inhibitors of USP1/UAF1: Pilot qHTS (AID 504865);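 further: rhodamine fluorescence freed from ubiquitin-rhodamine substrate followed over time; top concentration of the series differs between compounds; on the % scale 0 is the no-effect control and ±100 the full control effect; nearly all actives have a fitted effect of over 35% in size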
Chain of Ubiquitin carboxyl-terminal hydrolase 1 (Homo sapiens) (O94782 whole entry, looked up): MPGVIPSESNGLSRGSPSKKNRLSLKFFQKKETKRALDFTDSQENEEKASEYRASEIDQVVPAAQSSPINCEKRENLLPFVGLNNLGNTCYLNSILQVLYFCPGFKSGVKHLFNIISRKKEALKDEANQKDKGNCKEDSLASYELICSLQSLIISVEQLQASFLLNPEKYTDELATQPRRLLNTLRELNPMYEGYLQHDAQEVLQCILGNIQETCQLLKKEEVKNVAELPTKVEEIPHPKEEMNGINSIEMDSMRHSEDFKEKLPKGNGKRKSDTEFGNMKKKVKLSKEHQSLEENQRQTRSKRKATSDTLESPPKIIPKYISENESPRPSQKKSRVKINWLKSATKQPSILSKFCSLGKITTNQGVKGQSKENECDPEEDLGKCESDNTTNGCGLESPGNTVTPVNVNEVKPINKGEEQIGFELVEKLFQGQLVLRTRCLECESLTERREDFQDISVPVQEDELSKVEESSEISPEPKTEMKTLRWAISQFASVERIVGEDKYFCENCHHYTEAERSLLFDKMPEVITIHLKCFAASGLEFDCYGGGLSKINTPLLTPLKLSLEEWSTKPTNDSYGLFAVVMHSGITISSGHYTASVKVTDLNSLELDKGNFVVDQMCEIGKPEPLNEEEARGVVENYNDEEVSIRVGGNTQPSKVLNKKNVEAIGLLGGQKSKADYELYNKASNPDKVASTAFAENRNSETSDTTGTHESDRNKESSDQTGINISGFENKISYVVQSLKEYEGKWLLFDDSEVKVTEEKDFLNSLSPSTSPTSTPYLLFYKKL
Procedure, shortened: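 In 50mM HEPES pH 7.8 containing 0.5mM EDTA, 1mM TCEP, 0.1 mg/ml BSA and 0.01% Tween-20, 1nM USP1/UAF1 is exposed to compound for 15 min, then Ub-Rho (150nM final) is added and fluorescence is read over time.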

[7] = target: Luciferin 4-monooxygenase (Photinus pyralis) (UniProt P08659); test: Biochemical firefly luciferase enzyme assay for NPC (AID 624030);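 further: purified P. pyralis luciferase at 10 nM with luciferin and ATP substrate; 0% = DMSO and -100% = full luciferase inhibition by PTC124 control; nearly all actives have a fitted effect of over 70% in size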
Chain of Luciferin 4-monooxygenase (Photinus pyralis) (P08659 whole entry, looked up): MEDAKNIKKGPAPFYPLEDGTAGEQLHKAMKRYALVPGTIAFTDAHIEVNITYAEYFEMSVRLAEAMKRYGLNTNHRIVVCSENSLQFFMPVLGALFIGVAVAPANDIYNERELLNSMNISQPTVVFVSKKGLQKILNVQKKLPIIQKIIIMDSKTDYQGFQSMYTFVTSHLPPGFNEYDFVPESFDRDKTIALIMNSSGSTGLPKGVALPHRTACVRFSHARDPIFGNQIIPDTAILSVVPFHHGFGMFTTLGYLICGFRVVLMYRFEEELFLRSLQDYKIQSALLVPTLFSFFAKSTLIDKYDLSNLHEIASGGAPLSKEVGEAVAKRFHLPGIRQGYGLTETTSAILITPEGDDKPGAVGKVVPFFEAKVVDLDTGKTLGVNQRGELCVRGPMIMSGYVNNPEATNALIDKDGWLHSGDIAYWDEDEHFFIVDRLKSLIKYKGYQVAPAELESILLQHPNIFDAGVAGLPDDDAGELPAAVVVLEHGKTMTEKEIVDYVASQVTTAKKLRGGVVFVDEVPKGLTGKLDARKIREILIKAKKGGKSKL
Procedure, shortened: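 Direct inhibition of firefly luciferase enzyme (10 nM final, 50 mM Tris Acetate) assessed by luminescence within 5 minutes. Percent activity scaled between DMSO and PTC124 positive control, with concentration-effect curves classified by fit quality and response.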

[8] = qHTS profiling for inhibitors of Plasmodium falciparum proliferation (AID 504749);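 further: 0% = DMSO vehicle and full inhibition = artemisinin control; nearly all actives have a fitted effect of over 60% in size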; conditions: P. falciparum in erythrocytes, SYBR Green DNA, 72 h, at 12.8 µM (top of the series)
Procedure, shortened: (§1)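 SYBR Green fluorescence of parasite DNA, read after lysis and overnight dark incubation, measured growth over 72 h in erythrocyte culture at 0.3% parasitemia and 2.5% hematocrit. Data normalised to DMSO and 0.29 uM artemisinin, with plate-drift correction.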

AS120 = test: as above; conditions: P. falciparum in erythrocytes, SYBR Green DNA, 72 h; series mostly up to 28.7 µM
Procedure, shortened: as §1

ATS189 = test: as above; conditions: P. falciparum in erythrocytes, SYBR Green DNA, 72 h; series mostly up to 28.7 µM
Procedure, shortened: as §1

DFO2036 = test: as above; conditions: P. falciparum in erythrocytes, SYBR Green DNA, 72 h; series mostly up to 28.7 µM
Procedure, shortened: as §1

[9] = target: Cytochrome P450 3A4 (Homo sapiens) (UniProt P08684); test: qHTS Assay for Inhibitors and Substrates of Cytochrome P450 3A4 (AID 884); further: nearly all actives have a fitted effect of over 50% in size; further: potency means the concentration at half of the fitted maximal effect; on activity change, negative = inhibition: on the % scale 0 is the no-effect control and ±100 the full control effect
Chain of Cytochrome P450 3A4 (Homo sapiens) (P08684 whole entry, looked up): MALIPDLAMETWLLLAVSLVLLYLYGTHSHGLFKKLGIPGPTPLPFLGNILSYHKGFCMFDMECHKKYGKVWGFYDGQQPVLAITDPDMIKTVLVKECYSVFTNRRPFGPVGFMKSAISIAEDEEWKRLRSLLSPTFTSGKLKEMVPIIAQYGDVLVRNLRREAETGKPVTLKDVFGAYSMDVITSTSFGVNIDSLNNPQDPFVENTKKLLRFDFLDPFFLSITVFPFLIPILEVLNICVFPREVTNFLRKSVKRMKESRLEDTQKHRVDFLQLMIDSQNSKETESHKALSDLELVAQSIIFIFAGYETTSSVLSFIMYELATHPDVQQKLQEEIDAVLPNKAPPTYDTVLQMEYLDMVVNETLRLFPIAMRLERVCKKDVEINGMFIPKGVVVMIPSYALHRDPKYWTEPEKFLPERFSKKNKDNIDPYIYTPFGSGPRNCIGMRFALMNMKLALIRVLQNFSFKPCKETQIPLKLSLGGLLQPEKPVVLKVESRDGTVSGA
Procedure, shortened: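 Luminescent readout of luciferin produced by CYP3A4 (20 nM) dealkylation of Luciferin-PPXE, 25 uM (its KM). NADPH-driven reaction ran 60 min at RT after 10 min compound preincubation; data scaled to 57 uM ketoconazole as 100% inhibition.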

[10] = Confirmation and Secondary Assay for Modulators of Hemoglobin Beta Chain Splicing at IVS2 654 locus (AID 910);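 further: HeLa cells stably carrying EGFP split by mutant beta-globin IVS2-654 intron; % of control where 0% means no effect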
Procedure, shortened: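 Readout: per-well total peak green fluorescence (488 nm ex, 500–520 nm em) from objects 5–250 µm, reflecting correct splicing of an EGFP-654 reporter. Compounds were applied for 2 days at 37 °C to overnight-plated HeLa EGFP-654 cells; controls were DMSO and 500 nM IVS2-654 PNA.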

[11] = Confirmation and Secondary Assay for Modulators of Hemoglobin Beta Chain Splicing at IVS2 705 locus (AID 930);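 further: HeLa cells stably expressing the EGFP-705 splicing reporter; GFP fluorescence per well restored by corrected splicing of the IVS2-705 intron in EGFP; % of control where 0% means no effect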
Procedure, shortened: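 Read-out: total peak GFP fluorescence per well (488 nm excitation, 500-520 nm emission) by laser-scanning cytometry. Cells: HeLa EGFP-705 splicing reporter, 2 days compound exposure in Optimem/2% FCS.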

[12] = target: Mitogen-activated protein kinase 10 (Mus musculus) (UniProt Q61831); test: JNK3 AlphaScreen Assay (AID 530; active means well fitted curve in either direction with a large enough effect, not every such curve was filed as active;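 further: kinase came from lysate of stimulated human HepG2 cells; signal reports phosphorylation of biotinylated GST-cJun 1-79 at Ser73 with 10 µM ATP; on the % scale 0 is the no-effect control and ±100 the full control effect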)
Procedure, shortened: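 qHTS titrations with 15 min compound pre-incubation before adding ATP (10 uM final). Read-out: AlphaScreen of Ser73-phosphorylated biotin-GST-cJun using HepG2 lysate JNK3 activated by IL-1β and TNFα.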

[13] = target: Cytochrome P450 3A4 (Homo sapiens) (UniProt P08684); test: qHTS Assay for Activators of Cytochrome P450 3A4 (AID 885); further: nearly all actives have a fitted effect of over 65% in size
Procedure, shortened: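 Using 20nM recombinant human CYP3A4 in potassium phosphate (200mM), substrate Luciferin-PPXE at 25uM, luminescent luciferin detection followed a 60-min RT NADPH reaction; data scaled to 57 uM ketoconazole.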

[14] = target: Cytochrome P450 1A2 (Homo sapiens) (UniProt P05177); test: p450-cyp1a2 (AID 410; calls by dose curve;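 further: -100% = full effect of reference inhibitor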)
Chain of Cytochrome P450 1A2 (Homo sapiens) (P05177 whole entry, looked up): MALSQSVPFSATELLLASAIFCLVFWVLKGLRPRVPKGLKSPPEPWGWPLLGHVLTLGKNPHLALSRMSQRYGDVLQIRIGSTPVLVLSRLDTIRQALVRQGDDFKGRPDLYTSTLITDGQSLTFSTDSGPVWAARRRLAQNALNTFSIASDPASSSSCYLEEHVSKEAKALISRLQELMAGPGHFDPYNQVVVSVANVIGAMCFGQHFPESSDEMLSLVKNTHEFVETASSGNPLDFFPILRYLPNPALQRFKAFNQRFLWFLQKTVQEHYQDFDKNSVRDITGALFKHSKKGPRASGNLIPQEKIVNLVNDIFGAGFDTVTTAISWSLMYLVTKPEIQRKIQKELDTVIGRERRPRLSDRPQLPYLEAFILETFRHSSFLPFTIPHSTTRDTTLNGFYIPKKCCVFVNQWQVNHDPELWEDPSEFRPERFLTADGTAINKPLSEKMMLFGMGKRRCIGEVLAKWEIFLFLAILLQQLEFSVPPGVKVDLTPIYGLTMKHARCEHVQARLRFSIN
Procedure, shortened: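 O-Demethylation of luciferin 6' methyl ether by human CYP1A2 is monitored as luciferase luminescence. Substrate sits at Km (100uM); enzyme is 20nM. Values are scaled to 57 uM furafylline as maximal inhibition.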

[15] = measured here: cell count channel max response
[16] = measured here: lipid channel max response

In the case of `O=c1ccc2cc(O[C@H]3O[C@@H](CO)[C@@H](O)[C@@H](O)[C@@H]3O)c(O)cc2o1`, the Potency [1] is reported as > 20.6 µM (inactive), the Potency [2] is reported as > 20.6 µM (inactive) and the Potency [3] is reported as “inactive”. The activity change, negative = inhibition ([4]; at 25.7 µM (top of the series)) was -1.03% (inactive), the max response [4, 15] was 1.01% and the max response [4, 16] was 0.833%. The Potency [5] was “inactive”, the Potency [6] was “inactive” and the Potency [7] was “inactive”. The activity, negative = inhibition ([8]; parasite line A) was 3.87% (inactive), the activity, negative = inhibition ([8]; parasite line B) was -4.9% (inactive) and the Potency (AS120) was “inactive”. For the same compound, the Potency (ATS189) was “inactive” and the Potency (DFO2036) was “inactive”.

In the case of `CCS(=O)CCSP(=O)(OC)OC` (stereo not drawn), the Potency [9] is reported as “inactive”, the Potency [10] is reported as “inactive” and the Potency [11] is reported as “inactive”. For the same compound, the activity change, negative = inhibition ([4]; at 57.5 µM (top of the series)) was -0.0729% (inactive), the max response [4, 15] was 0.72% and the max response [4, 16] was 3.47%. For the same compound, the Potency [6] was “inactive”.

With `COP(N)(=O)SC` (stereo not drawn) the Potency [9] was “inactive”, the Potency [10] was “inactive” and the Potency [11] was “inactive”. The activity change, negative = inhibition ([4]; at 57.5 µM (top of the series)) was 4.67% (inactive), the max response [4, 15] was 0.934% and the max response [4, 16] was 6.43%. The Potency [6] was “inactive”.

For `CNC(=O)Oc1ccc2c(c1)[C@@]1(C)CCN(C)C1N2C` (stereo partly drawn), the activity change, negative = inhibition ([4]; at 57.5 µM (top of the series)) was 4.58% (inactive), the max response [4, 15] was 3.75% and the max response [4, 16] was 14.3%. The Potency [6] was “inactive”.

For `CC(C)(C)[C@]1(O)C[C@@H]2OC(=O)C[C@@]23C(=O)O[C@@H]2OC(=O)[C@H](O)[C@]213`, the Potency [9] was “inactive”, the activity change, negative = inhibition ([4]; at 57.5 µM (top of the series)) was 3.73% (inactive) and the max response [4, 15] was 5.67%. For the same compound, the max response [4, 16] was 8.55% and the Potency [6] was “inactive”.

In the case of `O=C1C(Cl)=C(Cl)C(=O)C(Cl)=C1Cl`, the outcome [12] is reported as “inactive”, the Potency [9] is reported as 2 µM (active) and the Potency [13] is reported as “inactive”. For the same compound, the Potency [10] was “inactive”, the Potency [11] was “inactive” and the activity change, negative = inhibition ([4]; at 57.5 µM (top of the series)) was -9.83% (inactive). For the same compound, the max response [4, 15] was -3.14% and the max response [4, 16] was -11.5%.

For `CCN1C[C@@]2(COC(=O)c3ccccc3N3C(=O)CC(C)C3=O)CC[C@H](OC)[C@]34C5C[C@@H]6[C@@H](OC)C[C@@](O)(C5[C@H]6OC)[C@@](O)(C13)[C@@H](OC)C24` (stereo partly drawn), the Potency [13] was “inactive”, the activity change, negative = inhibition ([4]; at 57.5 µM (top of the series)) was 4.09% (inactive) and the max response [4, 15] was 6.93%. The max response [4, 16] was 19.9% and the Potency [6] was “inactive”.

In the case of `CC(C)(O)[C@@H]1C2OC(=O)[C@@H]1[C@]1(O)C[C@H]3O[C@]34C(=O)O[C@H]2[C@]14C`, the activity change, negative = inhibition ([4]; at 57.5 µM (top of the series)) is reported as 5.46% (inactive), the max response [4, 15] is reported as 3.27% and the max response [4, 16] is reported as 5.39%. The Potency [6] was “inactive”.

In the case of `C[N+]1=Cc2cc3c(cc2CC1)OCO3`, the Potency [14] is reported as “inactive”, the Potency [1] is reported as > 46 µM (inactive) and the Potency [2] is reported as > 46 µM (inactive). The outcome [12] was “inactive”, the Potency [3] was “inactive” and the Potency [9] was “inactive”. For the same compound, the activity change, negative = inhibition ([4]; at 57.5 µM (top of the series)) was 4.74% (inactive), the max response [4, 15] was 15.4% and the max response [4, 16] was 22.1%.

For `C[C@@]12CCC(Cl)C[C@H]1CCC1C2CC[C@]2(C)C(=O)CCC12` (stereo partly drawn), the Potency [9] was “inactive”, the Potency [10] was “inactive” and the Potency [11] was “inactive”. For the same compound, the activity change, negative = inhibition ([4]; at 57.5 µM (top of the series)) was 8.24% (inactive), the max response [4, 15] was 9.07% and the max response [4, 16] was 21.6%. The Potency [6] was “inactive”.

For `COc1cc2c(c(OC)c1OC)-c1ccc(O)c(=O)cc1C(NC(C)=O)CC2` (stereo not drawn), the Potency [9] was “inactive”, the Potency [10] was “inactive” and the Potency [11] was “inactive”. The activity change, negative = inhibition ([4]; at 57.5 µM (top of the series)) was 7.7% (inactive), the max response [4, 15] was 16.6% and the max response [4, 16] was 36.3%. The Potency [6] was “inactive”.

With `CC(N)[C@H](O)c1ccccc1` (stereo partly drawn) the Potency [9] was “inactive”, the Potency [10] was “inactive” and the Potency [11] was “inactive”. For the same compound, the activity change, negative = inhibition ([4]; at 57.5 µM (top of the series)) was 2.72% (inactive), the max response [4, 15] was 12.8% and the max response [4, 16] was 19.5%. The Potency [6] was “inactive”.

In the case of `COC[C@]12CN(C=O)C3C4C(OC)C1[C@@]3(C1CC3(O)C(OC)C(O)C4(OC(C)=O)C1C3OC(=O)c1ccccc1)[C@@H](OC)CC2O` (stereo partly drawn), the Potency [9] is reported as “inactive”, the Potency [10] is reported as “inactive” and the activity change, negative = inhibition ([4]; at 57.5 µM (top of the series)) is reported as -0.123% (inactive). The max response [4, 15] was -6.49%, the max response [4, 16] was -7.99% and the Potency [6] was “inactive”.

With `CC1O[C@@H](OC2CC(O)[C@@]3(CO)C4C(O)C[C@@]5(C)C(C6=CC(=O)OC6)CC[C@]5(O)C4CC[C@]3(O)C2)C(O)C(O)C1O` (stereo partly drawn) the Potency [9] was “inactive”, the Potency [10] was “inactive” and the activity change, negative = inhibition ([4]; at 57.5 µM (top of the series)) was 3.6% (inactive). The max response [4, 15] was 6.17%, the max response [4, 16] was 13.6% and the Potency [6] was “inactive”.

With `COC1CC(OC2CC[C@@]3(C=O)C4CC[C@]5(C)C(C6=CC(=O)OC6)CC[C@@]5(O)C4CC[C@]3(O)C2)OC(C)C1O` (stereo partly drawn) the Potency [9] was “inactive”, the Potency [10] was “inactive” and the Potency [11] was “inactive”. For the same compound, the activity change, negative = inhibition ([4]; at 57.5 µM (top of the series)) was 0.995% (inactive), the max response [4, 15] was 18.6% and the max response [4, 16] was 20.5%. For the same compound, the Potency [6] was “inactive”.
